Hits are enriched below; roughly 8.6% of the tested compounds scored in any of these assays.
MARV entry inh: qHTS for Inhibitors of binding or entry into cells for Marburg Virus. Marburg virus pseudotype entry/binding inhibition, cell-based. Potency, µM (highest dose often 49.2 µM), inactives show at the highest dose activity change, negative = inhibition, usual class: inhibitors. actives 6.5% (n = 18,000)
LASV entry inh: qHTS for Inhibitors of binding or entry into cells for Lassa Virus. actives 4.1% (n = 18,000). Lassa virus pseudotyped entry inhibition, cell-based qHTS. Potency, µM (doses to about 49.2 µM), for inactives: at the highest dose activity change, negative = inhibition, hits mostly inhibitors. AID 720533, 2013
Starred values were filed as active, the others as inactive; ? = inconclusive; . = no result shown; ! = a repeat was not active; [ ] = another dose, or the depositor's remark. The call rests on the fitted dose curve; tested in HEK293 cells. On the % scale 0 is the no-effect control and ±100 the full control effect; potency means the concentration at half of the fitted maximal effect.

SMILES	MARV entry inh	LASV entry inh
CCCCC/C=C\C/C=C\C/C=C\C/C=C\CCCCCC(=O)NCCc1ccc(O)c(O)c1	23.0%	-0.9%
Cc1ccc(S(=O)(=O)N[C@@H](Cc2ccccc2)C(=O)CCl)cc1	?	35.5µM*
OCCO[C@@H]1[C@@H](O)[C@H](O)[C@@H](CO)O[C@@H]1O	-1.0%	-15.8%
CC(C)C[C@H]1C(=O)N2CCC[C@H]2[C@]2(O)O[C@](NC(=O)[C@@H]3C=C4c5cccc6[nH]c(Br)c(c56)C[C@H]4N(C)C3)(C(C)C)C(=O)N12	?	25.1µM*!
C[C@]12CC[C@H](O)CC1=CC[C@@H]1[C@@H]2CC[C@]2(C)C(=O)CC[C@@H]12	-21.7%	-14.0%
C[C@@H]1CC[C@H]2C(=O)O[C@@H](Cc3ccccc3)CN2[C@@H]1c1ccc(Br)cc1	7.1%[8.59 µM]	12.1%[8.59 µM]
CN1CCN([C@@H]2C[S+](=O)([O-])N[C@@H]2COCc2ccccc2)CC1	24.1%	3.9%
C=CC[C@@H]1C=C(C(=O)OC)N(C(=O)C(F)(F)F)[C@@H](c2ccccc2Br)[C@@H]1C	9.1%[8.59 µM]	2.9%[8.59 µM]
c1ccc2nc3ccccc3cc2c1	?	-27.4%
CN1CC[C@@]2(c3cccc(O)c3)Cc3nc4ccccc4cc3C[C@H]2C1	17.8µM*	-3.8%
CCC[C@H]1CN(c2ccc(Br)cc2)C(=O)[C@H]1CC(=O)NC	24.6%	13.6%
CN(C)CCc1cc2c(c3c1ccc1ccccc13)OCO2	12.6µM*	?
c1ccc(N2CCN(CCCOc3ccc4c(c3)OCO4)CC2)cc1	2.3%	-1.7%
Cc1[nH]ccc2c1[nH]c1cc(=O)ccc12	12.6µM*	?
COc1cc2c(c(OC)c1OC)C(c1ccc3c(c1)OCO3)CC(=O)O2 (centres undefined)	53.5%	-4.2%
CSc1ccc(CN2CCOc3ccc(CN4CCCCC4CO)cc3C2)cc1 (centres undefined)	?	-5.7%
COC1=C[C@H](C(=O)NC2CCN(Cc3ccccc3)CC2)[C@H](C)[C@@H](c2ccccc2)CC1=O	8.6%[8.59 µM]	17.6%[8.59 µM]
COc1ccc(CN2CCNCC2)c(OC)c1OC	8.9%[17.8 µM]	-0.3%[17.8 µM]
CCN(CC)CCOC(=O)C(C)(c1ccccc1)c1ccccc1	28.2µM*	?
CC(C)C[C@@H](C=O)NC(=O)[C@H](CC(C)C)NC(=O)[C@H](CC(C)C)NC(=O)OCc1ccccc1	?	3.55µM*
COCC(=O)O[C@]1(CCN(C)CCCc2nc3ccccc3[nH]2)CCc2cc(F)ccc2[C@@H]1C(C)C	8.91µM*	20µM*
CCOC(=O)NN=C1C[C@@H](O)[C@@H](O)[C@@H]2[C@H]3C(=O)N(Cc4ccc5c(c4)OCO5)C(=O)[C@@H]3CC[C@H]12	-22.0%[8.59 µM]	4.4%[8.59 µM]
O=S(=O)(N[C@@H](CO)Cc1ccccc1)c1ccc(Br)cc1F	22.3%	10.0%
c1ccc(-c2[nH]ncc2-c2ccnc(-c3ccc(OCCN4CCOCC4)cc3)c2)nc1	-19.1%	-14.4%
CCCNC(=O)[C@H]1O[C@@H]1C(=O)N[C@H](C(=O)N1CCC[C@H]1C(=O)OC)[C@@H](C)CC	2.51µM*	10µM*
SMILES	MARV entry inh	LASV entry inh
COc1ccc2c(c[n+](C)c3c4cc5c(cc4ccc23)OCO5)c1OC	4.47µM*	10µM*
Cc1ccc(S(=O)(=O)NCl)cc1	-13.2%	-9.9%
COC(=O)C1=C(C(=O)OC)[C@@H]2Nc3ccccc3[C@@]23C[C@@H](C(=O)OC)N(C(=O)Nc2ccccc2F)C3=N1	-9.2%[8.59 µM]	-13.9%[8.59 µM]
O=C(Nc1ccc(Cl)c(Cl)c1)C1CC1	5.6%	-9.1%
CCN1C(=NCc2ccco2)N[C@@H](c2ccccc2)[C@H](C(=O)OC)[C@H]1C	12.8%[8.59 µM]	-21.7%[8.59 µM]
Cc1cc(OCc2cn(CC(=O)c3ccc(O)cc3)nn2)cc(C)c1C	21.8%	?
CC(=O)C1=C(C)N(CCC=Cc2ccccc2)C(=O)NC1c1ccccc1 (centres undefined)	?	-10.8%[8.59 µM]
O=C(OCc1cn([C@H]2C[C@H](c3ccccc3)N(CC3CCCCC3)C[C@H]2O)nn1)c1ccccc1	?	-28.2%
OC[C@H]1O[C@H](c2ccccc2)C=C[C@H]1O	-7.8%[8.59 µM]	-16.1%[8.59 µM]
COC(=O)[C@H]1[C@@H](c2ccccc2)NC(=O)N(Cc2ccccc2)[C@@H]1C	?	-1.2%[8.59 µM]
O=C1N(Cc2ccc(F)cc2)c2ccccc2[C@@]12O[C@H](COc1ccccc1)CC1CCCC12 (some centres undefined)	106.2%[8.59 µM]	41.1%[8.59 µM]
CC(NC(C)(C)C)C(=O)c1cccc(Cl)c1 (centres undefined)	3.55µM*!	28.5%
COc1ccc2c(c1)OC(C)(C)C(c1ccccc1)C2c1ccc(OCCN2CCCC2)cc1 (centres undefined)	4.47µM*	?
Cc1ccc(CN2[C@@H](CC(C)C)COc3c(Cl)cccc3S2(=O)=O)cc1	-26.5%	-7.8%
CNc1ccnc(-c2ccccc2CN(C)C)n1	-5.5%	3.7%
CC(CCN1CCCc2nc(C)c(C)cc21)=NO[C@@H](C)CN1CCCCc2nc(C)c(C)cc21	-28.4%[8.59 µM]	4.0%[8.59 µM]
C=CC(C)(C)c1[nH]c2ccccc2c1C1=C(O)C(=O)C(c2c[nH]c3c(CC=C(C)C)cccc23)=C(O)C1=O	-7.2%	14.1µM*
CC1O[C@@H](O[C@@H]2C(O)C[C@H](O[C@@H]3C(O)C[C@@H](OC4CC[C@@]5(C)C6CC[C@]7(C)C(C8=CC(=O)OC8)CC[C@@]7(O)C6CC[C@@H]5C4)OC3C)OC2C)CC(O)[C@H]1O (some centres undefined)	0.224µM*	0.282µM*
Cc1cc2c(c(=O)n1Cc1ccccc1)[C@H]1O[C@](CCCCN3C(=O)c4ccccc4C3=O)(Cc3cc(C#N)ccc31)O2	?	-3.2%[8.59 µM]
COC(=O)C1=C[C@@]2(c3ccc(F)cc3[C@@H](OC)[C@@H]2C)[C@@H]2C=C[C@H]1C2	2.1%[8.59 µM]	-12.3%[8.59 µM]
CC1=C(C(=O)OC(C)C)C(c2cccc([N+](=O)[O-])c2)C(C(=O)OC2CN(C(c3ccccc3)c3ccccc3)C2)=C(N)N1 (centres undefined)	-24.3%	-19.6%
C=CC1(O)C(OC)=CC2C(=O)C1C(c1ccccc1)C2C (centres undefined)	14.1%[8.59 µM]	.
Nc1ccccc1	-3.4%	-10.0%
CC(C)OC(=O)Nc1cccc(Cl)c1	23.8%	-15.3%
CCOc1ccc(/C=C/C(=O)c2cccs2)cc1	5.9%	14.1%
SMILES	MARV entry inh	LASV entry inh
COC(=O)CC1C2(C)CC34OC5(C)O[C@@]6(C7/C(=C(/O)C(C)C)C(=O)OC(c8ccoc8)[C@]7(C)C(OC(C)=O)C(OC(C)=O)[C@]6(O5)[C@@]13C)C(OC(C)=O)[C@]4(O)C2OC(=O)C(C)C (some centres undefined)	?	-2.4%
N#Cc1cccc(Nc2ncc(-c3ccccc3)o2)c1	18.5%	2.4%
CN(C)c1ccc(-c2nc(NC3CCNCC3)c3ccccc3n2)cc1	14.1µM*	-27.8%
Oc1ccc2[nH]cc(CCCCN3CC=C(c4ccccc4)CC3)c2c1	20µM*	-16.4%
CCCNC[C@H](O)COc1ccccc1C(=O)CCc1ccccc1	8.91µM*	-11.9%[17.8 µM]
CC(C)=CCCC1(C)C=Cc2c(O)c3c(c(CC=C(C)C)c2O1)OC12C(=CC4CC1C(C)(C)OC2(C/C=C(/C)C(=O)O)C4O)C3=O (centres undefined)	3.55µM*	4.47µM*
COc1cc(C(CC2=CCCCC2)NC(=O)C(F)(F)F)cc(OC)c1OC (centres undefined)	0.9%[8.59 µM]	-20.8%[8.59 µM]

Screens (PubChem)
